Several values for one entry are separate records, joined by “and”; a condition that tells them apart may be missing. Equal values may be shown once. The campaign covered roughly 350,000 compounds. About 31,000 (8.9%) were called active. Another 15% or so got no clear call; they are omitted. Calls follow the shape of the dose curve; as a rule, active = well fitted inhibition curve with a large enough effect; inconclusive = small, poorly fitted or top-dose-only effect; inactive = no such curve, though single readings can be large or run the other way. What follows is part of a selection rich in actives, with near analogues and random picks from the rest. Where a call stands in place of a potency, no number is given. A structure can be active in one record and inactive in another.
Target: Histone-lysine N-methyltransferase EHMT2 (Homo sapiens) (UniProt Q96KQ7)
Experiment: qHTS Assay for Inhibitors of Histone Lysine Methyltransferase G9a; also: nearly all actives have a fitted effect of over 75% in size
Settings: G9a H3K9 monomethylation, AlphaScreen, 2 h; series mostly up to 102 µM
Method in brief: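 Using a bead-based AlphaScreen, monomethylated H3K9 product from 2 h room-temperature reactions (G9a 20 nM, peptide 500 nM, SAM 20 uM) was detected with 0.5 ug/mL rabbit anti-H3K9me1 antibody.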
Potency is read from the fitted curve at half-maximal effect.

Chain of Histone-lysine N-methyltransferase EHMT2 (Homo sapiens) (Q96KQ7 913-1193 limits assumed): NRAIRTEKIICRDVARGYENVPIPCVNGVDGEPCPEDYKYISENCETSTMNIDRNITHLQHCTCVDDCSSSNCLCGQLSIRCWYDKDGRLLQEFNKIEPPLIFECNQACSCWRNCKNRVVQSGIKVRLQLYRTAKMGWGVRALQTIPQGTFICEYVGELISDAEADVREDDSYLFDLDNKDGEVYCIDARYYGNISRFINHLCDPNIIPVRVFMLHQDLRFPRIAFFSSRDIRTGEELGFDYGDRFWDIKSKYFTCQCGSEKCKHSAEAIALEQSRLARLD

Row | SMILES | activity, negative = inhibition | Potency
1 | CN(C)CC1CCCCC1=O (configuration not stated) | inactive | 
2 | COP(=O)(NS(=O)(=O)c1ccccc1)OC | inactive | 
3 | CN1CCC(OC(=O)c2cccc(F)c2)CC1 | inactive | 
4 | CCC(C)n1c(O)c(/C=N/Nc2nc3c(c(=O)n(C)c(=O)n3C)n2C)c(=O)[nH]c1=S (configuration not stated) |  | 25.1 µM (active)
5 | CCN1CC2C3CCC(C)(O3)C2C1 (configuration not stated) | inactive | 
6 | Cc1ccsc1C(=O)C1CCCN(Cc2ccc(O)cc2)C1 (configuration not stated) | inactive | 
7 | c1cc2c(cc1[C@H]1OC[C@H]3[C@@H]1CO[C@@H]3c1ccc3c(c1)OCO3)OCO2 | inactive | 
8 | O=C(Cn1c(=O)n(CC2CS2)c2ccccc21)N1CCCCC1 (configuration not stated) | inactive | 
9 | O=C1/C(=C\c2ccc3c(c2)OCO3)N2CCC1CC2 | 2.58% [at 59 µM] (inactive) | 
10 | Cc1nn(-c2ccccc2)c(C)c1NC(=O)COC(=O)Cc1ccccc1 | inactive | 
11 | O=C(Nc1cccc2ccccc12)N1CCC2(CC1)OCCO2 |  | 50.1 µM (active)
12 | COc1ccc(-c2nn(CCC#N)cc2C(=O)O)cc1 | inactive | 
13 | N#Cc1ccc(Cn2cc(C(=O)c3ccco3)c3ccccc32)cc1 | inactive | 
14 | Cc1c(C(=O)O)cccc1-n1c(C)cc(/C=C2\C(=O)NC(=O)N(c3ccc4c(c3)OCO4)C2=O)c1C |  | 28.2 µM (active)
15 | C=CCN1CCC23c4c5ccc(O)c4O[C@H]2C(=O)CC[C@@]3(O)C1C5 (some centres not stated) |  | inactive and 31.6 µM (active)
16 | COc1ccccc1-c1[se]c2ccccc2c1I | inactive | 
17 | O=C(COC(=O)c1ccccc1)Nc1ccccc1Sc1ccccc1 | 84.5% [at 59 µM] (inactive) | 
18 | O=C(COC(=O)Cc1ccccc1)Nc1ccc(F)cc1 | inactive | 

Row | SMILES | activity, negative = inhibition | Potency
19 | CCN(N=Nc1nonc1OC)c1nonc1OC | inactive | 
20 | Cc1cc(=O)oc2c(C)c(OCC(=O)N3CCN(Cc4ccc5c(c4)OCO5)CC3)ccc12 | inactive | 
21 | CCCCCn1c(=O)c(C(=O)Nc2c(C)n(C)n(-c3ccccc3)c2=O)c(O)c2ccccc21 | inactive | 
22 | O=c1[nH]c(=O)n(-c2ccc(F)cc2)c(O)c1C=NCCN1CCCCC1 | inactive | 
23 | CC(=O)Nc1ccccc1C(=O)OCC(=O)c1cccc2ccccc12 | inactive | 
24 | CCC(C)C(=O)O[C@@H]1C[C@@]2(C)C(c3ccoc3)OC(=O)CC23OC2(C)O[C@@]14[C@@]1(C)C(CC(=O)OC)C5(C)CC1(O)C(O)(C5OC(=O)C1(C)OC1C)C(OC(C)=O)[C@@]34O2 (some centres not stated) | -36.9% [at 2.33 µM] (inactive) | 
25 | Cc1ccc(P(=S)(c2ccc(C)o2)N2CCOCC2)o1 | -35.9% [at 12.7 µM] (inactive) | 
26 | CSC1=NP(=S)(SC)N(C)c2nc3n(c21)CCC3 (configuration not stated) | inactive | 
27 | COc1cc(C(=S)N2CCOCC2)ccc1O | -4.38% [at 12.7 µM] (inactive) | 20 µM (active)
28 | COC(=O)c1ccc2[se]c(CC3CCCCC3)c(I)c2c1 | inactive | 
29 | COc1ccccc1N1CCN(C(CNC(=O)Oc2ccccc2)c2cccnc2)CC1 (configuration not stated) | inactive | 
30 | COc1ccc(CNCCc2ccc3c(c2)OCO3)c(OC)c1OC |  | 8.91 µM (active)
31 | CCOC(=O)CC1=C(C(=O)OCC)C2(C(=O)N1)C(C(=O)OC)=C(N)Oc1ccccc12 (configuration not stated) | inactive | 
32 | CN1CCN(C(=O)COc2ccc(C(C)(C)C)cc2Br)CC1 | inactive | 
33 | CCOP(=S)(OCC)C(O)CCCCCn1c(=O)c(F)cn(C2CCCO2)c1=O (configuration not stated) | 6.51% [at 0.501 µM] (inactive) | 
34 | CCN1C[C@]2(COC)C(O)C[C@H](OC)[C@@]34C5C[C@]6(O)C(OC)C(O)[C@](OC(C)=O)(C5C6OC(=O)c5ccccc5)C(C(OC)C23)C14 (some centres not stated) | -10.7% [at 2.33 µM] (inactive) | 
35 | Cc1ccc(C2CN(C)CC2C(=O)c2ccc(F)cc2)cc1 (configuration not stated) | inactive | 
36 | O=C1c2ccccc2NC(c2ccccc2O)N1NS(=O)(=O)c1ccccc1 (configuration not stated) | inactive | 
